# Tests used:
# Assay in all cases: PBM binding z-score (relative to random genomic background probes); higher = stronger binding; sequences stand for … in GC…GCGATTGACAGCGTAGAATGAAGG
# [1] = test system: FXR:RXRa (NR concentration 270 nM, RXRa partner concentration 90 nM)
# In short: (§1)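 Scanned fluorescence from custom Agilent 4×180K protein-binding microarrays was regression-normalized. Binding z-scores use random background probes as reference. Ligand-free nuclear receptor dimers were incubated on the arrays for 1 h and detected with antibodies against each partner (one per run).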
# [2] = test system: LXRa:RXRa (NR concentration 270 nM, RXRa partner concentration 90 nM)
# In short: as §1
# [3] = test system: LXRa homodimer (NR concentration 270 nM)
# In short: as §1
# [4] = test system: LXRb:RXRa (NR concentration 270 nM, RXRa partner concentration 90 nM)
# In short: as §1
# [5] = test system: LXRb homodimer (NR concentration 270 nM)
# In short: as §1
# [6] = test system: PPARa:RXRa (NR concentration 270 nM, RXRa partner concentration 90 nM)
# In short: as §1
# [7] = test system: PPARg:RXRa (NR concentration 180 nM, RXRa partner concentration 90 nM)
# In short: as §1
# [8] = test system: PPARg:RXRa 270nM:90nM, anti-RXR (NR concentration 270 nM, RXRa partner concentration 90 nM)
# In short: as §1
# [9] = test system: PPARg:RXRa 30nM:10nM, anti-RXR (NR concentration 30 nM, RXRa partner concentration 10 nM)
# In short: as §1
# [10] = test system: PPARg:RXRa 90nM:30nM, anti-RXR (NR concentration 90 nM, RXRa partner concentration 30 nM)
# In short: as §1
# [11] = test system: PPARg:RXRa DBDmut IVT, anti-RXR (DBD mutation: RXRa K156A/R161A, NR concentration 270 nM, RXRa partner concentration 90 nM)
# In short: as §1
# [12] = test system: PPARg:RXRa IVT, anti-PPARg (NR concentration 270 nM, RXRa partner concentration 90 nM)
# In short: as §1
# [13] = test system: PPARg DBDmut:RXRa IVT, anti-PPARg (DBD mutation: PPARg1 K132A/R137A, NR concentration 270 nM, RXRa partner concentration 90 nM)
# In short: as §1
# [14] = test system: PPARg DBDmut IVT, anti-PPARg (DBD mutation: PPARg1 K132A/R137A, NR concentration 270 nM)
# In short: as §1
# [15] = test system: PPARg homodimer (NR concentration 180 nM)
# In short: as §1
# [16] = test system: PXR:RXRa (NR concentration 270 nM, RXRa partner concentration 90 nM)
# In short: as §1
# [17] = test system: PXR homodimer (NR concentration 270 nM)
# In short: as §1
# [18] = test system: RARa:RXR (NR concentration 270 nM, RXRa partner concentration 90 nM)
# In short: as §1
# [19] = test system: RARa homodimer (NR concentration 270 nM)
# In short: as §1
# [20] = test system: RARb:RXRa (NR concentration 270 nM, RXRa partner concentration 90 nM)
# In short: as §1
Sequence,PBM binding z-score [1],PBM binding z-score [2],PBM binding z-score [3],PBM binding z-score [4],PBM binding z-score [5],PBM binding z-score [6],PBM binding z-score [7],PBM binding z-score [8],PBM binding z-score [9],PBM binding z-score [10],PBM binding z-score [11],PBM binding z-score [12],PBM binding z-score [13],PBM binding z-score [14],PBM binding z-score [15],PBM binding z-score [16],PBM binding z-score [17],PBM binding z-score [18],PBM binding z-score [19],PBM binding z-score [20]
TCATATAGGTAAAGGCTAGGTGAAAGTCCGATCT,1.01,0.707,-0.194,0.441,-0.41,1.71,1.18,2.39,3.57,2.98,3.97,3.25,0.56,1.28,0.619,0.508,0.058,1.09,1.15,0.844
CCGAGTAGGTTATGGGGCATTAAGGCAACGGTGA,0.273,0.355,0.112,0.489,0.086,1.94,3.57,4.37,2.35,3.99,3.03,3.54,-0.853,-0.637,1.15,-0.0362,-0.296,0.648,0.0185,0.818
TCTGCTAGGTGAACGATGGTCAGCTAATCTGCTA,-0.414,-0.432,-0.946,-0.499,-1.35,0.449,0.238,0.769,1.17,0.916,3.12,2.97,-0.708,-0.769,-0.746,-0.428,-0.962,-0.153,-1.26,0.881
TCATTTAGGTAATACAGGTGAAAGTCGGCATCTA,1.6,1.41,0.774,1.47,1.18,2.02,0.962,2.92,4.52,3.72,3.53,3.29,1.53,1.6,1.72,1.06,0.701,1.43,2.03,1.07
ACTAGCAGGCCAAGGGTCACTCAGGATTAGTCCG,2.7,2.61,0.0255,2.69,-0.237,4.39,7.87,7.62,6.72,8.16,1.05,3.72,-0.273,-0.162,4.08,3.21,-0.196,4.33,0.739,3.59
TCATATAGGTAACACAGGTGAAAGTCGGCATCTA,1.43,1.43,0.437,1.22,0.437,2.4,2.36,3.3,4.15,3.83,4.65,4.09,0.968,1.6,1.38,1.15,0.735,1.5,1.19,1
CGTCAAAGTTCAAGGTAACGTACCAGAAAGCAGC,6.54,5.59,3.17,3.47,1.03,4.79,4.38,5.05,1.94,4.24,0.681,2.41,0.882,0.599,4.5,4.28,3.52,3.57,2.48,5.12
TCTTGTAGATCAATAGAGGTTAAGAAGGTGCGCT,0.831,2.82,0.464,1.44,-0.193,2,0.18,1.52,2.75,1.95,1.45,0.982,-0.0465,0.519,0.274,2.12,-0.00143,1.94,0.262,0.921
AGAATGAGGTTACCAAAGATCAGGGCAACGCTTG,2.12,6.55,-0.189,3.11,-0.372,3.61,3.06,3.12,1.15,2.34,3.79,3.77,0.564,0.291,0.848,1.81,-0.116,2.47,-0.187,2.43
AGAATGAAGTTACCAAAGATCAGGGAAACGCTTG,-0.327,0.631,-0.337,-0.292,-0.771,-0.153,0.523,0.0888,0.0872,0.08,-0.595,-0.423,0.443,0.266,-0.127,-0.206,-0.375,-0.000481,-0.214,-0.335
ACTCGGAGGACAAAGGTCAGAGATACGCCAGTGA,4.21,4.08,1.83,3.54,0.52,4.69,7.66,6.85,6.73,7.24,0.715,3.35,0.221,-0.524,4.07,4.02,0.592,5.15,1.44,4.56
TCATATAGGTGAACAGGTGAAAGTCCGTAAGTTA,1.35,1.14,0.444,1.22,0.00841,3.47,4.77,4.6,4.3,4.44,6.52,6.31,1.63,1.36,1.1,1,0.638,1.46,0.907,1.64
CGTCCAAGGTCAAGGCCAGTGAAAGAGACTCGAA,7.2,5.21,0.208,3.73,0.00439,5.55,4.75,5.05,1.48,3.69,2.93,3.4,0.269,-0.184,2.5,3.44,0.449,4.09,0.0458,5.19
CGTCCACGGTCAAGGTCAGTGAAAGAGACTCGAA,2.73,1.71,-0.21,1.6,-0.801,2.61,0.677,1.15,-0.28,0.438,0.397,1.53,-0.802,-1.07,1.28,1.69,0.177,2.2,0.0153,4.28

# From the supplement of paper PMC6555819
